From PubChem BioAssay (EPA / NIEHS)
Where “and” joins values, the source holds several entries; their conditions need not be identical. Equal entries are not always repeated. Results filed as inconclusive are left out. Some compounds were tested as several samples or in several runs, with calls that do not always agree. Calls of active or inactive are those of the source. How the source made its calls: active means hit-call score of the fitted dose curve at least 0.9, where 1 is the maximum; inconclusive means response in the unintended direction; inactive means score below 0.9.

Tests used:
[1] = TOX21_p53_BLA_p2_viability: Viability Assessment in the Tox21 HCT-116 p53 Agonism Beta-lactamase Assay, Phase 2 (AID 2283591);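 further: compound exposure lasted 16 h at 37 °C; actives lower the ATP signal meaning cytotoxicity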
Method in brief: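 HCT116 p53-bla cells, 4000/well, dosed after 5 h plating (217-fold dilution of DMSO stocks) and incubated 16 h at 37C. Viability taken as cellular ATP by CellTiter-Glo luminescence after 30 min RT; signal loss marks cytotoxicity.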

[2] = target: Cellular tumor antigen p53 (Homo sapiens) (UniProt P04637); experiment: TOX21_p53_BLA_p2_ratio: Tox21 HCT-116 p53 Agonism Beta-lactamase Assay, Ratio, Phase 2 (AID 2283592)
Cellular tumor antigen p53 (Homo sapiens), sequence (P04637 whole entry, looked up): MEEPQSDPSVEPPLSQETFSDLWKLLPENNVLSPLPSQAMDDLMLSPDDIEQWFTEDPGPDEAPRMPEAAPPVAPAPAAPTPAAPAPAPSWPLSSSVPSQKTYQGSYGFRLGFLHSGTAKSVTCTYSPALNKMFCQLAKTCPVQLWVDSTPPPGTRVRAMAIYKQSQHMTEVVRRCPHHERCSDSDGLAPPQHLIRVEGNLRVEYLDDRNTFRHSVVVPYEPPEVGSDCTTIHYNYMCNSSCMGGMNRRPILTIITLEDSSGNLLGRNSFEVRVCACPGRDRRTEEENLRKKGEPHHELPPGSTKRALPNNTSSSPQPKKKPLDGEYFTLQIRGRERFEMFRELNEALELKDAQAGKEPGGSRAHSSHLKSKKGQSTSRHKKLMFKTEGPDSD
Method in brief: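 HCT116 cells carrying a p53-responsive beta-lactamase reporter were plated, incubated 5 h at 37C, then dosed with compounds in DMSO (217-fold dilution) for 16 h. CCF4-AM substrate was added for 2 h at room temperature; the 460/530 nm emission ratio gave gain-of-signal activity relative to DMSO.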

[3] = TOX21_p53_BLA_p3_viability: Viability Assessment in the Tox21 HCT-116 p53 Agonism Beta-lactamase Assay, Phase 3 (AID 2283593);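 further: cells exposed to compound for 16 h before reading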
Method in brief: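 HCT116 cells, 4000/well, dosed 5 h after plating by pin transfer (217-fold dilution from DMSO stock) and incubated 16 h at 37C, 5% CO2. Viability read as ATP luminescence with CellTiter-Glo after 30 min at room temperature.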

[4] = target: Cellular tumor antigen p53 (Homo sapiens) (UniProt P04637); experiment: TOX21_p53_BLA_p3_ratio: Tox21 HCT-116 p53 Agonism Beta-lactamase Assay, Ratio, Phase 3 (AID 2283596)
Method in brief: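 HCT116 p53-bla cells (4000/well) given compound in DMSO (217-fold dilution) after 5 h, incubated 16 h at 37C. CCF4-AM substrate 2 h at room temperature; 460/530 nm emission ratio, gain fitted against DMSO.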

[5] = TOX21_p53_BLA_p4_viability: Viability Assessment in the Tox21 HCT-116 p53 Agonism Beta-lactamase Assay, Phase 4 (AID 2283597);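 further: hits lower the luminescence signal meaning cytotoxicity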
Method in brief: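 HCT116 p53-bla cells (4000/well) rested 5 h at 37C, then received compounds in DMSO (217-fold dilution) for 16 h at 37C, 5% CO2. CellTiter-Glo was added after the CCF4-AM read, and luminescence was read after 30 min at room temperature.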

[6] = target: Cellular tumor antigen p53 (Homo sapiens) (UniProt P04637); experiment: TOX21_p53_BLA_p5_ratio: Tox21 HCT-116 p53 Agonism Beta-lactamase Assay, Ratio, Phase 5 (AID 2283599)
Method in brief: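 HCT-116 p53-bla cells (4000/well) plated 5 h, dosed with compound (217-fold DMSO dilution) for 16 h at 37 C; CCF4-AM substrate 2 h at room temperature. Activity is the 460/530 nm emission ratio (405 nm excitation), fitted in gain-of-signal direction versus DMSO.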

[7] = TOX21_p53_BLA_p5_viability: Viability Assessment in the Tox21 HCT-116 p53 Agonism Beta-lactamase Assay, Phase 5 (AID 2283600)
Method in brief: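 Cells were plated at 4000/well, rested 5 h at 37C, then given compounds in DMSO (217-fold dilution) for 16 h at 37C, 5% CO2. Following the CCF4-AM beta-lactamase read, CellTiter-Glo was added and luminescence was read after 30 min at room temperature.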

[8] = target: Cellular tumor antigen p53 (Homo sapiens) (UniProt P04637); experiment: TOX21_p53_BLA_p4_ratio: Tox21 HCT-116 p53 Agonism Beta-lactamase Assay, Ratio, Phase 4 (AID 2283601)
Method in brief: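 HCT-116 p53 beta-lactamase reporter cells (4000/well) preincubated 5 h, then compound (217-fold dilution of DMSO stock) for 16 h at 37C. CCF4-AM substrate added 2 h at room temperature; 460/530 nm emission ratio fitted upward versus DMSO.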

[9] = ATG_XTT_Cytotoxicity: Cytotoxicity Assessment in the Attagene TRANS-FACTORIAL HepG2 Assay (AID 2283584)
Method in brief: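 HepG2 human liver cells, transiently transfected with multiple GAL4-UAS reporter units, were dosed and read at 24 h by XTT as cell number. Loss of signal was fitted relative to DMSO negative control baseline.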

[10] = Tanguay_ZF_120hpf_MORT_legacy: (Legacy) Oregon State University Tanguay Lab 120 Hour Post-fertilization zebrafish Assay for Mortality (AID 2283633)
Method in brief: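 Dechorionated Tropical 5D wild-type zebrafish embryos, one per well from 6 hpf, were statically exposed at 28C in the dark until 120 hpf (0.64% DMSO final). Mortality was scored as present/absent by brightfield microscopy, fitted positively versus DMSO.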

[11] = Tanguay_ZF_120hpf_YSE_legacy: (Legacy) Oregon State University Tanguay Lab 120 Hour Post-fertilization zebrafish Assay for Yolk Sac Edema (AID 2283634)
Method in brief: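 Tropical 5D wild-type embryos, dechorionated with pronase at 4 hpf, were exposed singly from 6 hpf to 120 hpf under static, sealed, dark conditions at 28C with 0.64% DMSO final. Yolk sac edema was scored present/absent by brightfield microscopy.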

[12] = Tanguay_ZF_120hpf_AXIS_legacy: (Legacy) Oregon State University Tanguay Lab 120 Hour Post-fertilization zebrafish Assay for Body Axis Malformation (AID 2283635)
Method in brief: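 Tropical 5D wild-type zebrafish embryos, dechorionated with pronase at 4 hpf, were placed singly in wells at 6 hpf and exposed statically to test chemical (0.64% DMSO final) at 28C until 120 hpf, then scored by brightfield for body axis defects.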

[13] = Tanguay_ZF_120hpf_EYE_legacy: (Legacy) Oregon State University Tanguay Lab 120 Hour Post-fertilization zebrafish Assay for Eye Malformation (AID 2283636);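 further: binary presence or absence of eye malformation scored by brightfield in 120 hpf larvae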
Method in brief: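 Dechorionated Tropical 5D zebrafish embryos, one per well from 6 hpf, static exposure to 120 hpf at 28C, 0.64% DMSO. Eye malformation scored present/absent by brightfield; dead embryos not scored.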

[14] = Tanguay_ZF_120hpf_SNOU_legacy: (Legacy) Oregon State University Tanguay Lab 120 Hour Post-fertilization zebrafish Assay for Snout Malformation (AID 2283637)
Method in brief: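 Dechorionated tropical 5D wild-type zebrafish embryos exposed statically from 6 to 120 hpf at 28C, one per well, in 0.64% DMSO. Snout malformation scored as present/absent by brightfield at 120 hpf; dead embryos not scored.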

[15] = Tanguay_ZF_120hpf_JAW_legacy: (Legacy) Oregon State University Tanguay Lab 120 Hour Post-fertilization zebrafish Assay for Jaw Malformation (AID 2283638)
Method in brief: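 Tropical 5D wild-type embryos, dechorionated with pronase at 4 hpf, were placed singly per well at 6 hpf and statically exposed at 28C until 120 hpf (0.64% DMSO final). Jaw malformation scored as present/absent by brightfield microscopy at 120 hpf, analyzed relative to DMSO.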

[16] = Tanguay_ZF_120hpf_PE_legacy: (Legacy) Oregon State University Tanguay Lab 120 Hour Post-fertilization zebrafish Assay for Pericardial Edema (AID 2283640)
Method in brief: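 Tropical 5D wild-type zebrafish embryos were exposed statically to 120 hpf at 28C, sealed and foil-covered, in 0.64% DMSO final. Pericardial edema was scored present/absent by brightfield microscopy; dead embryos were not scored.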

[17] = Tanguay_ZF_120hpf_SOMI_legacy: (Legacy) Oregon State University Tanguay Lab 120 Hour Post-fertilization zebrafish Assay for Somite Malformation (AID 2283647)
Method in brief: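 Tropical 5D wild-type zebrafish embryos, dechorionated with pronase at 4 hpf, were placed singly at 6 hpf and statically exposed until 120 hpf at 28C in 0.64% DMSO. Somite malformation was scored present/absent by brightfield microscopy versus DMSO.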

Measured: AC50

CCCCN(CC)C(=O)SCCC
inactive: [1] | [2] | [3] | [4] | [5] | [6] | [7] | [8]

CCOP(=S)(OCC)SCn1nnc2ccccc2c1=O
inactive: [9] | [2] | [3] | [4] | [5] | [6] | [7] | [8]

CCCCOCCOP(=O)(OCCOCCCC)OCCOCCCC
inactive: [9] | [2] | [3] | [5] | [7] | [8]

CCCCc1ccc(O)cc1
inactive: [9] | [2] | [4] | [5] | [6] | [8]

CC(C)(C)c1ccc(O)cc1
inactive: [10] | [11] | [12] | [13] | [14] | [15] | [16] | [17]

CCN(CC)C1CCCCC1
inactive: [2] | [3] | [4] | [6] | [7] | [8]

C=CC(=O)OCC(CC)(COC(=O)C=C)COC(=O)C=C
inactive: [9] | [2] | [4] | [6] | [8]
active: [2] 86.6 µM | [3] 69.2 µM and 16.2 µM | [5] 75.7 µM and 97.1 µM | [7] 85.1 µM and 89.1 µM | [8] 69.1 µM

FC(F)(F)c1ccc(Cl)cc1
inactive: [9] | [2] | [3] | [4] | [6] | [8]

CC(C)Nc1ccc(Nc2ccccc2)cc1
inactive: [9] | [2] | [3] | [7] | [8]
active: [2] 14.6 µM and 23.1 µM | [4] 66.1 µM and 76.4 µM and 31.5 µM | [5] 46.1 µM and 45.9 µM and 19.2 µM | [6] 66.4 µM and 78.4 µM and 24 µM | [8] 14.9 µM

O=P(OCC(Br)CBr)(OCC(Br)CBr)OCC(Br)CBr (centres undefined)
inactive: [9] | [2] | [3] | [5] | [7]
active: [2] 80.2 µM | [4] 75.3 µM and 86.9 µM | [6] 66.9 µM and 74.7 µM | [8] 75.7 µM and 73.6 µM

O=C(CBr)OCc1ccccc1
inactive: [9] | [2] | [4] | [7]

O=NN1CCCC1
inactive: [2] | [3] | [4] | [6] | [7] | [8]

Cc1ccc(O)cc1C
inactive: [10] | [11] | [12] | [13] | [14] | [15] | [16] | [17]

Cc1ccc2c(c1N)C(=O)c1ccccc1C2=O
inactive: [9] | [2] | [3] | [4] | [5] | [6] | [7] | [8]

O=c1ssc(Cl)c1Cl
inactive: [9] | [2] | [7] | [8]
active: [3] 73.7 µM | [4] 61.2 µM
